Our source for the Potency values is PubChem BioAssay (NCATS).

Records with an inconclusive call do not appear. The source made the active and inactive calls. The call rests on the fitted dose curve; in most records, active means well fitted inhibition curve with a large enough effect; inconclusive means small, poorly fitted or top-dose-only effect; inactive means flat fitted curve, though single readings scatter.

What all share (assay): qHTS profiling for inhibitors of Plasmodium falciparum proliferation (AID 504749); further: nearly all actives have a fitted effect of over 60% in size
Holding throughout (details): P. falciparum in erythrocytes, SYBR Green DNA, 72 h; series mostly up to 28.7 µM

The test system of one assay is 3D7. Summed up:
(§1)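 SYBR Green fluorescence (ex 485 nm, em 535 nm) reports parasite DNA after 72 h compound exposure of infected red cells at 0.3% parasitemia, 2.5% hematocrit; signal normalized to 0.29 uM artemisinin and vehicle wells.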

The next assay has as its system C2A. In a few lines:
as §1

A further assay concerns CP185. In a few lines: as §1
Another assay relates to CP194. In a few lines:
as §1

In a further assay the test system is CP201. In a few lines:
as §1

The subject of the next assay is CP211. Summed up:
as §1

The subject of the next assay is CP250. In a few lines: as §1
For another assay, the system named is CP256. Summed up:
as §1

For the next assay, the system named is CP260. Summed up:
as §1

Another assay relates to CP266. In a few lines: as §1
A further assay relates to CP269. In a few lines:
as §1

A further assay relates to CP305. In a few lines:
as §1

The subject of another assay is CP315. In a few lines:
as §1

A further assay relates to CP325. In a few lines:
as §1

The subject of another assay is CP329. In a few lines: as §1
A further assay relates to DIV14. Summed up:
as §1

Another assay has as its system GB4. In a few lines:
as §1

A further assay deals with DIV17. In a few lines: as §1
A further assay concerns PC15. Summed up:
as §1

In the next assay the test system is TAB109. In a few lines: as §1
Potency means the concentration at half of the fitted maximal effect.

Take `C[C@@H]1C[C@H]2[C@H]3C[C@@H](F)C4=CC(=O)C=C[C@]4(C)[C@@]3(Cl)[C@@H](O)C[C@@]2(C)[C@@H]1C(=O)COC(=O)C(C)(C)C`: the Potency with 3D7 and with CP260 was 12.6 µM (active) throughout. Further, the Potency result in the assay on C2A, in the assay on CP185, in the assay on CP194, in the assay with CP201, with CP211 and in the assay on CP250 was “inactive” in each case. Besides, the Potency result with CP256, in the assay on CP266, with CP269, in the assay on CP305, with CP315 and in the assay with CP325 was “inactive” throughout. The Potency entry in the assay with CP329, in the assay on DIV14 and with GB4 was “inactive” throughout.
For `CO/N=C(\C(=O)N[C@@H]1C(=O)N2C(C(=O)[O-])=C(C[N+]3(C)CCCC3)CS[C@@H]12)c1csc(N)n1`, the Potency result in the assay on 3D7, in the assay with C2A, in the assay with CP185, in the assay with CP194, in the assay with CP201 and in the assay with CP211 was “inactive” each time. Besides, the Potency result with CP250, in the assay with CP256, in the assay on CP260, in the assay with CP266, in the assay on CP269 and with CP305 was “inactive” throughout. Also, the Potency result in the assay with CP315, with CP325, in the assay with CP329, in the assay on DIV14, with DIV17 and in the assay on GB4 was “inactive” each time. Further, the Potency result in the assay on PC15 is “inactive”.
As to `COc1cc2nc(N(C)CCCNC(=O)[C@@H]3CCCO3)nc(N)c2cc1OC`, the Potency result in the assay with 3D7, with C2A, with CP185, with CP194, in the assay with CP201 and with CP211 was “inactive” each time. For the same compound, the Potency entry in the assay on CP250, in the assay on CP256, in the assay on CP260, in the assay with CP269, in the assay with CP305 and with CP315 was “inactive” in each case. Moreover, the Potency result in the assay with CP325, with CP329, with DIV14, with DIV17, with GB4 and in the assay with PC15 was “inactive” each time. Moreover, in the assay with TAB109, the Potency result was “inactive”.
Consider `C[C@H]1C[C@@H]2[C@H]3CCC4=CC(=O)C=C[C@@]4(C)[C@@]3(Cl)[C@@H](O)C[C@]2(C)[C@]1(OC(=O)c1ccco1)C(=O)CCl`, for which the Potency with 3D7 is 3.98 µM (active); with CP260, 3.98 µM (active); with DIV14 it was 5.1 µM (active); with DIV17, 7.21 µM (active); in the assay on GB4, 6.42 µM (active); with TAB109 it was 3.55 µM (active).
For `C=C(NC(=O)C(=C)NC(=O)c1csc(C2=N[C@@H]3c4csc(n4)[C@@H]4NC(=O)c5csc(n5)[C@@H]([C@](C)(O)[C@H](C)O)NC(=O)[C@@H]5CSC(=N5)/C(=C/C)NC(=O)[C@@H]([C@H](C)O)NC(=O)c5csc(n5)[C@]3(CC2)NC(=O)[C@@H](C)NC(=O)C(=C)NC(=O)[C@@H](C)NC(=O)[C@@H]([C@@H](C)CC)N[C@H]2C=Cc3c([C@H](C)O)cc(nc3[C@@H]2O)C(=O)O[C@H]4C)n1)C(N)=O`, in the assay with PC15, the Potency result was “inactive”. In addition, in the assay on TAB109, the Potency was 0.398 µM (active).
Turning to `C(=C/c1ccccc1)/CN1CCN(C(c2ccccc2)c2ccccc2)CC1`, the Potency entry with C2A, with CP185, with CP194, in the assay with CP201, in the assay with CP211 and in the assay with CP250 was “inactive” throughout. Besides, the Potency entry in the assay on CP256, in the assay with CP266, in the assay on CP269, with CP305, in the assay with CP315 and in the assay on CP325 was “inactive” in each case. For the same compound, the Potency entry in the assay on CP329, with DIV17, with PC15 and in the assay with TAB109 was “inactive” in each case.
